Source: PubChem (several laboratories)
An excerpt weighted towards active compounds, which were near 2.5% of everything screened.
MEKK2wt PB1 HTS: raises or lowers MEK5 binding to wildtype human MEKK2 PB1 domain | 290,000 compounds, 1.1% hits | binding response (% of control), % at 10 µM | Q9Y2U5 | bead flow cytometry, Alexa488-MEK5 binding to MEKK2 WT; actives lie on both sides; in the data active means binding response below about 67% or above about 130%
UBC13 inh: human UBC13 polyubiquitination inhibition; UBC13 polyubiquitin chain formation, TR-FRET; inhibition, % at 20 µM; AID 485273; 330,000 compounds, 0.47% hits; in the data active means inhibition above about 45%, passing the limit was not always enough
Target sequence (P61088 whole entry, looked up): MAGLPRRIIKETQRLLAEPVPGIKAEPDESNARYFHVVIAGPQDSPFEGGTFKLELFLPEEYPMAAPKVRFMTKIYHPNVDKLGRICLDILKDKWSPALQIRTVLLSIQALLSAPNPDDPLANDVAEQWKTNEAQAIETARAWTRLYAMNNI
Rce1 inh: blocks yeast Ras-converting enzyme | 290,000 compounds, 0.27% hits | calls only | yeast membranes, quenched prenylated peptide cleavage fluorescence | Q03530 | AID 2563;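 active means fall in fluorescence gain of 50% or more versus controls, with final raw signal at or below 3038400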;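 further: plate controls were neutral control wells for no effect and wells lacking membranes for full effect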
Target sequence (Q03530 whole entry, looked up): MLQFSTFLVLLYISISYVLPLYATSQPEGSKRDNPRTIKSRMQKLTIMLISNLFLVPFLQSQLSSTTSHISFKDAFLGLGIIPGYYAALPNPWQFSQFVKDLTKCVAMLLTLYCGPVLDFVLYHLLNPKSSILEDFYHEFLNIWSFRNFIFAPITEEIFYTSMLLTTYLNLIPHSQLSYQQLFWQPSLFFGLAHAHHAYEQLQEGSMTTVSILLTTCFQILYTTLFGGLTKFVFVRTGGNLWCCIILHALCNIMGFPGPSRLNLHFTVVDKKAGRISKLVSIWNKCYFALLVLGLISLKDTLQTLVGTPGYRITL
MEKK3 PB1 HTS: raises or lowers MEK5 binding to the human MEKK3 PB1 domain | binding response (% of control), % at 10 µM | 290,000 compounds, 1.4% hits | bead-based flow cytometry, Alexa488-MEK5 binding to MEKK3; actives lie on both sides; 0 = blocked by unlabeled MEK5, 100 = vehicle | Q99759;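 active means binding response more than 3 SD above or below the average of its plate-row segment, actives on both sides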;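 further: Alexa488 bead fluorescence after subtracting the streptavidin-only scavenger bead signal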
MEKK2mut PB1 HTS: signal of MEK5 binding to mutant human MEKK2 PB1 domain; AID 1530; bead flow cytometry, Alexa488-MEK5 binding to MEKK2 mutant; 290,000 compounds, 0.35% hits; percent response, % at 10 µM; in the data active means percent response above about 24%, passing the limit was not always enough
An asterisk follows results filed as active; i = inactive; / = not tested or not shown; + = active, no number; [ ] = another dose, or the depositor's remark.

SMILES	MEKK2wt PB1 HTS	UBC13 inh	Rce1 inh	MEKK3 PB1 HTS	MEKK2mut PB1 HTS
CCOC(=O)c1nc2sc(C)c(C)c2c(=O)[nH]1	103	10	i	104	1
CN(C)c1nnnn1-c1ccc(OC(F)(F)F)cc1	101	-4	i	104	-10
COc1cccc(C(C)N(C)Cc2nc(-c3ccoc3)oc2C)c1 (configuration not stated)	95	5	i	106	-10
Cc1cc(N2CCN(c3ncccn3)CC2)nc2c(C)cccc12	104	8	i	106	7
O=C(NNS(=O)(=O)c1ccccc1)c1cccs1	104	3	i	104	18
O=C(CSc1nnc(Cc2cc(=O)[nH]c(=O)[nH]2)n1-c1ccc(Cl)cc1)NCC1CCCO1 (configuration not stated)	8.0*	5	/	101	17
CC(C)c1nnc(NC(=O)C2CCN(S(=O)(=O)c3ccc(-n4cnnn4)cc3)CC2)s1	93	-6	i	101	-3
O=C(Nc1ccc(NC(=O)c2ccccc2Cl)cc1)c1cccnc1	53*[inhibitor]	-1	i	39*[inhibitor]	-28
CN1CCN(c2nc(-c3ccccc3)c3cc(Cl)ccc3n2)CC1	131	27	i	102	6
Cc1c(/C=N/NC(=O)c2cccnc2)c2ccccc2n1Cc1ccccc1	62*[inhibitor]	4	i	105	110*
COc1cc2c(cc1OC)C(C)N(C(=O)CCNC(=O)c1ccccc1)CC2 (configuration not stated)	104	-1	+	102	-6
COc1ccc(N2CCN(C(=O)C(=O)c3cn(CC(=O)N4CCCCCC4)c4ccccc34)CC2)cc1	-5.0*	-1	i	97	5
Cc1cc(/C=C(\C#N)C(=O)Nc2ccc(F)cc2)c(C)n1-c1ccc(N2CCOCC2)c([N+](=O)[O-])c1	101	-12	i	101	1
CCc1ccc(CCC(=O)Nc2ncc(Cc3ccccc3Cl)s2)o1	113	-10	i	163*	1
COc1ccc(NS(=O)(=O)c2cccc(C(=O)NNC(=O)CNC(=O)c3ccc(C)cc3)c2)cc1	/	6	i	/	/
CC(Nc1n[nH]c(=O)[nH]c1=O)C(=O)N/N=C/c1cccs1 (configuration not stated)	103	3	i	101	11
CCOC(=O)CSc1nnc(-c2c[nH]c3ccccc23)n1CC	118	4	i	117	18
Cc1ccc(S(=O)(=O)Nc2cccc3ncccc23)s1	-1.0*[inhibitor]	-10	i	1.0*[inhibitor]	-9
CC1CCCC(C)N1C(=O)COC(=O)c1ccc(F)c(S(=O)(=O)N2CCOCC2)c1 (configuration not stated)	103	-4	i	97	2
O=C1Nc2cc(C(=O)NCCCN3CCCC3)ccc2S/C1=C\c1ccccc1	153*	19	i	105	18
Cc1cnc(NC(=O)CSc2nnc(N)s2)s1	-8.0*	2	i	106	4
CCOC(=O)c1ccccc1NC(=O)CSc1nc(N)cc(=O)[nH]1	101	8	i	98	-4
Cc1ccc(S(=O)(=O)N2CCCCC2CCNC(=O)C(=O)Nc2ccccc2F)cc1 (configuration not stated)	/	-8	i	/	/
CC(=O)c1ccc(N2CCN(C(C)C(=O)NC3CCCc4ccccc43)CC2)cc1 (configuration not stated)	100	13	i	113	1
COc1ccccc1C1=NN(C2=NN=C(N)Cc3ncnn32)C(O)(C(F)(F)F)C1 (configuration not stated)	90	1	+	86	-3
SMILES	MEKK2wt PB1 HTS	UBC13 inh	Rce1 inh	MEKK3 PB1 HTS	MEKK2mut PB1 HTS
C=CCn1cc(CN2CCC(C(=O)Nc3cccc(-c4cccc(F)c4)c3)CC2)c(C)n1	135*	5	i	105	16
CN(C)CCN(C(=O)c1ccc2ccccc2c1)c1nc2ccc(Br)cc2s1	144*	7	+	106	12
CCCc1noc2c1C(c1cc(Br)ccc1F)C(C#N)=C(N)N2 (configuration not stated)	66	-1	i	61	-13
COc1ccccc1NS(=O)(=O)c1cccc(NC(=O)Nc2ccc(Cl)cc2)c1	147*	0	i	106	15
CCOC(=O)N1CCN(S(=O)(=O)c2ccc(C(=O)N(CCCN(C)C)c3nc4ccc(CC)cc4s3)cc2)CC1	133	16	i	102	19
COc1ccc(-c2cc(C(=O)N3CCN(c4ccccc4)CC3)c3ccccc3n2)cc1	77	1	+	76	-9
CC12CCC(C[N+](C)(C)C1)C2(C)C (configuration not stated)	33*	13	i	111	91*
CS(=O)(=O)N1CCC(C(=O)Nc2cccc(Br)c2)CC1	105	1	i	100	5
CC(C)c1ccc2c(c1)CCC1C(C)(CN)CCCC21C (configuration not stated)	155*	/	i	36*[inhibitor]	25*
Clc1ccc(CSc2ncn[nH]2)cc1	/	4	i	/	/
CCN(CC)C(=S)Nc1ccc2nc3n(c(=O)c2c1)CCCCC3	91	1	i	92	-14
C=CCn1cc(CN2CCC(C(=O)Nc3cccc(-c4cccc(Cl)c4)c3)CC2)c(C)n1	157*	25	i	99	10
Cc1nc(N2CCCCC2)c2c(C)c(C(=O)Nc3ccccc3C(F)(F)F)sc2n1	80	29	+	96	-10
Brc1cnc2nc(SC/C=C/c3ccccc3)[nH]c2c1	94	-2	i	99	-1
CCOC(=O)c1cc2c(=O)[nH]ccc2nc1C	92	6	+	89	-8
CC(=O)Nc1cccc(NC(=O)CSc2nnnn2C)c1	106	/	i	111	11
Cc1cc(-c2ccccc2)oc(=O)c1NC(=O)c1ccccc1	88	-9	i	84	-16
Nc1ccc(C(=O)O)c(O)c1	81	-79	i	95	-14
O=C(Nc1cccc2ccccc12)c1ccc(OC(=S)N2CCOCC2)cc1	106	3	+	104	7
Cc1cccc2sc(N(CCN(C)C)C(=O)c3ccc4ccccc4c3)nc12	117	15	+	100	18
Cc1ccc(/C=N/NC(=O)c2nnn(-c3nonc3N)c2C(C)C)o1	100	-8	+	101	1
Cc1ccccc1C(=O)Nc1cccc(-c2ccc(N3CCOCC3)nn2)c1	/	4	i	/	/
